# Assay results published in publication PMC11006913.
# Numbering of substitutions follows the chain as printed.
# Tests used:
# Assay in all cases: PBM; 200 nM protein, PBS
# Conditions in all cases: dsDNA, one strand shown
# NKX2-4 = target: T1, NKX2-4 (Homo sapiens, UniProt Q9H2Z4 175-261)
# T1 sequence: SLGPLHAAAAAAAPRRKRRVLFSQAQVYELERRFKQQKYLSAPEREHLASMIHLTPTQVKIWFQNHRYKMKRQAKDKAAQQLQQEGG
# SIX6 [1] = target: T2, SIX6 (Homo sapiens, UniProt O95475 114-200, L143M)
# T2 sequence: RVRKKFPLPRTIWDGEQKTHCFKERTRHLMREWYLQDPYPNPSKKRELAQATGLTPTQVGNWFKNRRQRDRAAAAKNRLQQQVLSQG
# SIX6 [2] = target: T3, SIX6 (Homo sapiens, UniProt O95475 114-200, L143I)
# T3 sequence: T2 sequence with M30I
# SIX6 [3] = target: T4, SIX6 (Homo sapiens, UniProt O95475 114-200, L167V)
# T4 sequence: T2 sequence with M30L, L54V
# HOXB6 [4] = target: HOXB6 (Homo sapiens, UniProt P17509 132-218, K202E)
# HOXA2 [5] = target: HOXA2 (Homo sapiens, UniProt O43364 129-215, R185T)
# HOXA2 [6] = target: HOXA2 (Homo sapiens, UniProt O43364 129-215, R185K)
# HOXA2 [7] = target: HOXA2 (Homo sapiens, UniProt O43364 129-215, Y150S)
# HOXA2 [8] = target: HOXA2 (Homo sapiens, UniProt O43364 129-215)
# HOXB6 [9] = target: HOXB6 (Homo sapiens, UniProt P17509 132-218)
# HOXD13 [10] = target: HOXD13 (Homo sapiens, UniProt P35453 263-343, T313R)
# HOXD13 [11] = target: HOXD13 (Homo sapiens, UniProt P35453 263-343)
# PAX4 = target: T5, PAX4 (Homo sapiens, UniProt O43316 9-242, F177Y)
# T5 sequence: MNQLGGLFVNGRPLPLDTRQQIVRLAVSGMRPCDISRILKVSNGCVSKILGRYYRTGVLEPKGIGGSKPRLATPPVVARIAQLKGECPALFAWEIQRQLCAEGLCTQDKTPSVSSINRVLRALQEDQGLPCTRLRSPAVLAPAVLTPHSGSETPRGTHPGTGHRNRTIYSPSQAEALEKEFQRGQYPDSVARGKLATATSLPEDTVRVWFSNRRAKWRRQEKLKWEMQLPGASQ
# PROP1 [12] = target: PROP1 (Homo sapiens, UniProt O75360 56-141)
# PROP1 [13] = target: PROP1 (Homo sapiens, UniProt O75360 56-141, R99H)
# HOXD13 [14] = target: HOXD13 (Homo sapiens, UniProt P35453 263-343, T313A)
# HOXC9 = HOXC9 (Homo sapiens, UniProt P31274 178-260, R222W)
# PROP1 [15] = target: PROP1 (Homo sapiens, UniProt O75360 56-141, F88S)
# ALX1 [16] = target: ALX1 (Homo sapiens, UniProt Q15699 118-204, L144V)
# ALX1 [17] = target: ALX1 (Homo sapiens, UniProt Q15699 118-204, L144R)
# NKX3-2 [18] = target: NKX3-2 (Homo sapiens, UniProt P78367 192-278, P234S)
# ALX1 [19] = target: ALX1 (Homo sapiens, UniProt Q15699 118-204)
# NKX3-2 [20] = target: NKX3-2 (Homo sapiens, UniProt P78367 192-278)
# Sequence of NKX3-2 (Homo sapiens, UniProt P78367 192-278) (P78367 192-278): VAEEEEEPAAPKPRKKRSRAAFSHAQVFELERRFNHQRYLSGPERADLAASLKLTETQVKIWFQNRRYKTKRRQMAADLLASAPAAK
# Sequence of HOXB6 (Homo sapiens, UniProt P17509 132-218, K202E) (P17509 132-218 K202E): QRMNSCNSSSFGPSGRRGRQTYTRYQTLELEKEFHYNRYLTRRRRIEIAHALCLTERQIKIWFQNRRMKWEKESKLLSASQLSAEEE
# Sequence of HOXB6 (Homo sapiens, UniProt P17509 132-218) (P17509 132-218): as the sequence (P17509 132-218 K202E) above, with E71K counted along it
# Sequence of HOXA2 (Homo sapiens, UniProt O43364 129-215) (O43364 129-215): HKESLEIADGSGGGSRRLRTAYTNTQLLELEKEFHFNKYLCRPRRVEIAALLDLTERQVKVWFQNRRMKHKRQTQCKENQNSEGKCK
# Sequence of ALX1 (Homo sapiens, UniProt Q15699 118-204, L144R) (Q15699 118-204 L144R): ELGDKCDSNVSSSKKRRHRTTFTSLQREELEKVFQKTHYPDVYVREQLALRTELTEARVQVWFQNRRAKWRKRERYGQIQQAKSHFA
# Sequence of HOXA2 (Homo sapiens, UniProt O43364 129-215, Y150S) (O43364 129-215 Y150S): as the sequence (O43364 129-215) above, with Y22S counted along it
# Sequence of HOXA2 (Homo sapiens, UniProt O43364 129-215, R185K) (O43364 129-215 R185K): as the sequence (O43364 129-215) above, with R57K counted along it
# Sequence of ALX1 (Homo sapiens, UniProt Q15699 118-204) (Q15699 118-204): as the sequence (Q15699 118-204 L144R) above, with R27L counted along it
# Sequence of HOXA2 (Homo sapiens, UniProt O43364 129-215, R185T) (O43364 129-215 R185T): as the sequence (O43364 129-215) above, with R57T counted along it
# Sequence of ALX1 (Homo sapiens, UniProt Q15699 118-204, L144V) (Q15699 118-204 L144V): as the sequence (Q15699 118-204 L144R) above, with R27V counted along it
# Sequence of HOXC9 (P31274 178-260 R222W): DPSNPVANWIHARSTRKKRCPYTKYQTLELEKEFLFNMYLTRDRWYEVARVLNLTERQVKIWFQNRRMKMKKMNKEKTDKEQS
# Sequence of NKX3-2 (Homo sapiens, UniProt P78367 192-278, P234S) (P78367 192-278 P234S): as the sequence (P78367 192-278) above, with P43S counted along it
# Sequence of PROP1 (Homo sapiens, UniProt O75360 56-141, R99H) (O75360 56-141 R99H): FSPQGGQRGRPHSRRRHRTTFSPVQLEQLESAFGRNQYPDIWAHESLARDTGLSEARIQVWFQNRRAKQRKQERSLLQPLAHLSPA
# Sequence of HOXD13 (Homo sapiens, UniProt P35453 263-343, T313R) (P35453 263-343 T313R): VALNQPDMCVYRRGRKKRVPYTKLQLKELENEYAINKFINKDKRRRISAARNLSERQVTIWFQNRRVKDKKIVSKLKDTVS
# Sequence of HOXD13 (Homo sapiens, UniProt P35453 263-343) (P35453 263-343): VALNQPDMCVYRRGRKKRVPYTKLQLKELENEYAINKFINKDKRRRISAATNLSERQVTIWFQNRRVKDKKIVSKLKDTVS
# Sequence of PROP1 (Homo sapiens, UniProt O75360 56-141) (O75360 56-141): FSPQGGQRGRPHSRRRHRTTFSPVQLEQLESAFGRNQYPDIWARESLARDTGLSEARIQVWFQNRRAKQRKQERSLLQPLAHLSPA
# Sequence of HOXD13 (Homo sapiens, UniProt P35453 263-343, T313A) (P35453 263-343 T313A): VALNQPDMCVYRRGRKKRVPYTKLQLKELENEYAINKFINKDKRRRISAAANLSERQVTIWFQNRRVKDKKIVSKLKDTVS
# Sequence of PROP1 (Homo sapiens, UniProt O75360 56-141, F88S) (O75360 56-141 F88S): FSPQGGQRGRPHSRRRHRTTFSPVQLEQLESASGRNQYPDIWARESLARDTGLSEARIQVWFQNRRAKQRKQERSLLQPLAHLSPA
sequence,measurement,setting,value
AGTGCGTG,binding signal,NKX2-4,"11.3 upbm affinity estimate (log intensity, higher = more binding, comparable within an allelic series)"
ATCTGATC,binding signal,SIX6 [1],"11 upbm affinity estimate (log intensity, higher = more binding, comparable within an allelic series)"
same,binding signal,SIX6 [2],"10.4 upbm affinity estimate (log intensity, higher = more binding, comparable within an allelic series)"
CGGATATC,binding signal,SIX6 [1],"10.9 upbm affinity estimate (log intensity, higher = more binding, comparable within an allelic series)"
same,binding signal,SIX6 [3],"10.8 upbm affinity estimate (log intensity, higher = more binding, comparable within an allelic series)"
CAGCAGGG,binding signal,HOXB6 [4],"9.1 upbm affinity estimate (log intensity, higher = more binding, comparable within an allelic series)"
same,binding signal,HOXA2 [5],"7.49 upbm affinity estimate (log intensity, higher = more binding, comparable within an allelic series)"
same,binding signal,HOXA2 [6],"10.3 upbm affinity estimate (log intensity, higher = more binding, comparable within an allelic series)"
same,binding signal,HOXA2 [7],"10.3 upbm affinity estimate (log intensity, higher = more binding, comparable within an allelic series)"
same,binding signal,HOXA2 [8],"7.08 upbm affinity estimate (log intensity, higher = more binding, comparable within an allelic series)"
same,binding signal,HOXB6 [9],"9.13 upbm affinity estimate (log intensity, higher = more binding, comparable within an allelic series)"
AATTTAAT,binding signal,HOXB6 [4],"9.98 upbm affinity estimate (log intensity, higher = more binding, comparable within an allelic series)"
same,binding signal,HOXD13 [10],"10.4 upbm affinity estimate (log intensity, higher = more binding, comparable within an allelic series)"
same,binding signal,HOXD13 [11],"11.5 upbm affinity estimate (log intensity, higher = more binding, comparable within an allelic series)"
same,binding signal,PAX4,"10.9 upbm affinity estimate (log intensity, higher = more binding, comparable within an allelic series)"
same,binding signal,PROP1 [12],"11.2 upbm affinity estimate (log intensity, higher = more binding, comparable within an allelic series)"
same,binding signal,PROP1 [13],"10.7 upbm affinity estimate (log intensity, higher = more binding, comparable within an allelic series)"
same,binding signal,HOXD13 [14],"11.3 upbm affinity estimate (log intensity, higher = more binding, comparable within an allelic series)"
same,binding signal,HOXC9,"11.1 upbm affinity estimate (log intensity, higher = more binding, comparable within an allelic series)"
same,binding signal,PROP1 [15],"7.76 upbm affinity estimate (log intensity, higher = more binding, comparable within an allelic series)"
AGCCTTGC,binding signal,HOXB6 [4],"9.12 upbm affinity estimate (log intensity, higher = more binding, comparable within an allelic series)"
same,binding signal,HOXA2 [5],"7.13 upbm affinity estimate (log intensity, higher = more binding, comparable within an allelic series)"
same,binding signal,HOXA2 [6],"10.3 upbm affinity estimate (log intensity, higher = more binding, comparable within an allelic series)"
same,binding signal,HOXA2 [7],"10.6 upbm affinity estimate (log intensity, higher = more binding, comparable within an allelic series)"
same,binding signal,HOXA2 [8],"7.12 upbm affinity estimate (log intensity, higher = more binding, comparable within an allelic series)"
same,binding signal,HOXB6 [9],"8.94 upbm affinity estimate (log intensity, higher = more binding, comparable within an allelic series)"
ATCATGAT,binding signal,SIX6 [2],"10.4 upbm affinity estimate (log intensity, higher = more binding, comparable within an allelic series)"
AGGCGCTC,binding signal,HOXB6 [4],"9.06 upbm affinity estimate (log intensity, higher = more binding, comparable within an allelic series)"
same,binding signal,ALX1 [16],"6.32 upbm affinity estimate (log intensity, higher = more binding, comparable within an allelic series)"
same,binding signal,ALX1 [17],"6.29 upbm affinity estimate (log intensity, higher = more binding, comparable within an allelic series)"
same,binding signal,NKX3-2 [18],"10.5 upbm affinity estimate (log intensity, higher = more binding, comparable within an allelic series)"
same,binding signal,ALX1 [19],"6.17 upbm affinity estimate (log intensity, higher = more binding, comparable within an allelic series)"
same,binding signal,HOXB6 [9],"8.87 upbm affinity estimate (log intensity, higher = more binding, comparable within an allelic series)"
same,binding signal,NKX3-2 [20],"10.6 upbm affinity estimate (log intensity, higher = more binding, comparable within an allelic series)"
ATAATACC,binding signal,SIX6 [2],"10.4 upbm affinity estimate (log intensity, higher = more binding, comparable within an allelic series)"
CTCGTGCC,binding signal,HOXB6 [4],"9.04 upbm affinity estimate (log intensity, higher = more binding, comparable within an allelic series)"
same,binding signal,ALX1 [16],"6.52 upbm affinity estimate (log intensity, higher = more binding, comparable within an allelic series)"
same,binding signal,ALX1 [17],"6.32 upbm affinity estimate (log intensity, higher = more binding, comparable within an allelic series)"
same,binding signal,ALX1 [19],"6.36 upbm affinity estimate (log intensity, higher = more binding, comparable within an allelic series)"
same,binding signal,HOXB6 [9],"8.84 upbm affinity estimate (log intensity, higher = more binding, comparable within an allelic series)"
